Bioassay records from PubChem.
JMJD2E inh = qHTS Assay for Inhibitors of Human Jumonji Domain Containing 2E (JMJD2E). Lysine-specific demethylase 4E (Homo sapiens), B2RXH2. JMJD2E catalytic domain, FDH-coupled NADH fluorescence (FDH is formaldehyde dehydrogenase). Potency, µM (series often up to 57.1 µM), for inactives: top-dose activity change, negative = inhibition, actives largely listed as inhibitors. 230,000 compounds, 1.6% hits; active = well fitted inhibition curve with a large enough effect, not every such curve was filed as active; inconclusive = small, poorly fitted or top-dose-only effect, or another doubt; inactive = no such curve, though single readings can be large or run the other way;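 also: 0% = wells with enzyme and -100% = buffer wells without enzyme; nearly all actives have a fitted effect of over 50% in size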
L3MBTL1 inh = qHTS Assay for the Inhibitors of L3MBTL1 | AlphaScreen L3MBTL1–H3K9me1 peptide binding | Potency, µM (doses to about 57.1 µM), inactives show at the top dose activity, negative = inhibition, actives largely listed as inhibitors | 230,000 compounds, 0.66% hits | AID 485360, 2010; also: nearly all actives have a fitted effect of over 60% in size
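L3MBTL1 50 nM + b-AHA-H3(1-15)K9me1 75 nM, 30 min RT; compound added, 30 min RT; streptavidin donor/Ni-chelate acceptor beads 10 ug/mL each final, 30 min RT dark; AlphaScreen read.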
TDP1 inh = qHTS Assay for Inhibitors of Tyrosyl-DNA Phosphodiesterase (TDP1) | Tyrosyl-DNA phosphodiesterase 1 (Homo sapiens), Q9NUW8 | recombinant TDP1, AlphaScreen DNA substrate cleavage | Potency, µM (series often up to 130 µM), for the others: at the highest dose activity change, negative = inhibition, hits mostly inhibitors | 350,000 compounds, 0.28% hits | AID 485290, 2010; also: nearly all actives have a fitted effect of over 40% in size
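AlphaScreen read-out: signal falls as enzyme removes the 3' tyrosine-FITC from a 5'-biotinylated DNA oligo (15 nM, 5 min, RT). Enzyme was E. coli-made recombinant Tdp1 at 1 nM, exposed to compound for 15 min beforehand; beads 10 ug/ml, 10 min.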
BLM helicase inh = qHTS Assay for Inhibitors of Bloom's syndrome helicase (BLM) | RecQ-like DNA helicase BLM (Homo sapiens), P54132 | recombinant BLM DNA unwinding, fluorescence dequenching | Potency, µM (doses to about 56.1 µM), for inactives: top-dose activity change, negative = inhibition, most hits filed as inhibitors | 350,000 compounds, 0.2% hits;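 also: plate controls were vehicle for no effect and no enzyme for full effect; nearly all actives have a fitted effect of over 35% in size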
RECQ1 inh-1 = qHTS Assay for Inhibitors of RecQ-Like Dna Helicase 1 (RECQ1). ATP-dependent DNA helicase Q1 (Homo sapiens), P46063. RECQ1 DNA unwinding, red fluorescence kinetic read. Potency, µM (top dose mostly 57.3 µM), inactives show top-dose activity, negative = inhibition, most hits filed as inhibitors. 240,000 compounds, 0.54% hits. AID 2549, 2010;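 also: plate controls were vehicle for no effect and no enzyme for full effect; nearly all actives have a fitted effect of over 30% in size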
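RECQ1T1 50 nM; forked duplex (20 bp + 30-nt ss tails) 200 nM, ATP 2 mM final; pH 8.0, 2 mM MgCl2, 2.5 ug/ml poly(dI-dC); 15 min compound preincubation; discontinuous kinetic read over 2 h at RT.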
APEX1 inh = qHTS Assay for Inhibitors of the Human Apurinic/apyrimidinic Endonuclease 1 (APE1); DNA repair nuclease/redox regulator APEX1 (Homo sapiens), P27695; recombinant APE1, TAMRA/BHQ-2 abasic DNA cleavage fluorescence; Potency, µM (series often up to 65.8 µM), for the others: at the top dose activity change, negative = inhibition, usual class: inhibitors; 350,000 compounds, 0.35% hits; AID 2517, 2012;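 also: plate controls were vehicle for no effect and reference inhibitor for full effect; nearly all actives have a fitted effect of over 55% in size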
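APE1 at 0.75 nM preincubated 15 min at room temperature with compound. Reaction then started with 50 nM double-stranded THF-abasic substrate labelled with TAMRA/BHQ-2, and 525/598 nm fluorescence read kinetically. Activity taken as third-minus-first read difference, normalized to DMSO and NSC13755 controls.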
RECQ1 conf = Confirmation qHTS Assay for Inhibitors of RecQ-Like Dna Helicase 1 (RECQ1); shares compounds with RECQ1 inh-1; RECQ1 helicase DNA unwinding, fluorescence; Potency, µM (highest dose often 229 µM), inactives show at the highest dose activity change, negative = inhibition, most hits filed as inhibitors; 610 compounds, 28% hits; also: nearly all actives have a fitted effect of over 45% in size
RECQ1 ADP FP = Counterscreen for RECQ1 Inhibitors: ADP Fluorescence Polarization Displacement Assay; shares compounds with RECQ1 inh-1; ADP fluorescence polarization displacement counterscreen; Potency, µM (top dose mostly 228 µM), for inactives: at the top dose activity change, negative = inhibition, actives largely listed as inhibitors; 530 compounds, 27% hits; also: nearly all actives have a fitted effect of over 45% in size
RECQ1 inh-2 = Confirmation qHTS Assay for Inhibitors of RecQ-Like Dna Helicase 1 (RECQ1) - Round 2 Cherry Picks. shares compounds with RECQ1 inh-1. recombinant RECQ1 DNA unwinding, red fluorescence. Potency, µM (doses to about 119 µM), for the others: at the highest dose activity, negative = inhibition, hits mostly inhibitors. 1,100 compounds, 15% hits; also: nearly all actives have a fitted effect of over 50% in size
Active calls of the source: *; [ ] = dose if it differs, or a comment. The sample as a whole holds a higher share of hits than the screen did. Unless noted, calls follow the shape of the dose curve; as a rule, active = well fitted curve in the direction sought with a large enough effect; inconclusive = small, poorly fitted or top-dose-only effect, or another doubt; inactive = no such curve, though single readings can be large; an effect the other way counts as inactive or inconclusive. Unless noted, % is scaled to controls: 0 for no effect and ±100 for the full control effect; potency is read from the fitted curve at half-maximal effect.

CC(C)(C)C(=O)Nc1ccc(C(=O)Nc2cc(NC(=O)c3ccc(NC(=O)C(C)(C)C)cc3)cc(C(=O)O)c2)cc1 was read as L3MBTL1 inh -1%, BLM helicase inh -6% and APEX1 inh 23%.
`COc1cccc(=O)c2c(C)n(-c3cc(C)cc(C)c3)c(C)c12` gave JMJD2E inh 1%, L3MBTL1 inh -12%, TDP1 inh 8%, BLM helicase inh -8%, RECQ1 inh-1 -10% and APEX1 inh -6%.
COc1cc2c(cc1OC)[C@@H](c1ccccc1)CN(C)CC2 was read as APEX1 inh -2%.
For COc1ccc(C(=O)Nc2ccc(OCc3cc(=O)n4ccccc4n3)cc2)cc1 the results were TDP1 inh 0% and BLM helicase inh -4%.
For COc1ccc(C2c3ccccc3Oc3ncn(CCN4CCOCC4)c(=N)c32)cc1OC (stereo not given) the results were TDP1 inh -6%.
`COC(=O)C1=C(C)N2C(=O)CSC2=NC1c1ccc2c(c1)OCO2` (stereo not given) gave JMJD2E inh -1%, L3MBTL1 inh -8%, TDP1 inh 2%, BLM helicase inh -6%, RECQ1 inh-1 inconclusive, APEX1 inh 10% and RECQ1 inh-2 -16%.
CC1/C=C/C=C/C=C/C=C/C=C/C=C/C=C/C(OC2OC(C)C(O)C(N)C2O)CC2O[C@@](O)(CC(O)CC(O)C(O)CCC(O)CC(O)CC(=O)OC(C)[C@H](C)C1O)CC(O)C2C(=O)O (stereo not given in full) was read as JMJD2E inh inconclusive, TDP1 inh inconclusive, BLM helicase inh -5%, RECQ1 inh-1 20µM*, APEX1 inh -27%, RECQ1 conf inconclusive and RECQ1 ADP FP 56%.
CCOC(=O)c1c(-c2cccs2)csc1NC(C)=O was read as JMJD2E inh 8%, L3MBTL1 inh -5%, TDP1 inh -1%, BLM helicase inh -4%, RECQ1 inh-1 -3% and APEX1 inh -4%.
Screening O=C(CSc1nnc(-c2ccncc2)n1Cc1ccco1)Nc1nc(-c2ccccc2)cs1 returned JMJD2E inh 4%, TDP1 inh 3%, BLM helicase inh -10%, RECQ1 inh-1 inactive, APEX1 inh -5%, RECQ1 conf -16% and RECQ1 ADP FP 41%.
`COc1cccc(CN2CCN(C(=O)c3ccc(-c4ccccc4)cc3)CC2)c1` gave JMJD2E inh inconclusive, L3MBTL1 inh -13%, TDP1 inh 5%, BLM helicase inh -2%, RECQ1 inh-1 25µM*, APEX1 inh 13% and RECQ1 inh-2 -27%.
For CC1=NN(c2ccccc2)C(=O)/C1=C/c1ccc(Cl)cc1 the results were L3MBTL1 inh inconclusive, TDP1 inh 12%, BLM helicase inh -2% and APEX1 inh -3%.
`CCOc1ccccc1/C=C(\NC(=O)c1ccccc1)C(=O)NCCC(=O)O` gave JMJD2E inh 7%, L3MBTL1 inh -1%, TDP1 inh 5%, BLM helicase inh 6%, RECQ1 inh-1 -16%, APEX1 inh -3%, RECQ1 conf 0% and RECQ1 ADP FP 2%.
For N#Cc1cccc(NS(=O)(=O)c2ccc3c(c2)CCC(=O)N3)c1 the results were TDP1 inh 1%.
`Cc1c(Cl)cnc(NC(=O)COC(=O)c2ccc([N+](=O)[O-])s2)c1Cl` gave JMJD2E inh -23%, L3MBTL1 inh inconclusive, TDP1 inh -13%, BLM helicase inh -27%, RECQ1 inh-1 28µM*, APEX1 inh inconclusive and RECQ1 inh-2 10µM*.
O=c1nc(/C=C/c2cccn2-c2ccc([N+](=O)[O-])cc2)cc(C(F)(F)F)[nH]1 was read as JMJD2E inh -1%, TDP1 inh 7%, BLM helicase inh -27%, RECQ1 inh-1 35µM*, APEX1 inh 0% and RECQ1 inh-2 inconclusive.
`O=C(O)c1ccc(O)c(O)c1` gave JMJD2E inh inconclusive, L3MBTL1 inh inconclusive, TDP1 inh 5%, BLM helicase inh -1%, RECQ1 inh-1 16% and APEX1 inh 13%.
For Cc1cc(C)cc(C(=O)NCC(=O)OCC(=O)N2c3ccccc3NC(=O)C2(C)C)c1 the results were JMJD2E inh -6%, L3MBTL1 inh 18µM*, TDP1 inh inconclusive, BLM helicase inh -25%, RECQ1 inh-1 inconclusive, APEX1 inh inconclusive and RECQ1 inh-2 -23%.
Screening CCC(NC(=O)Nc1ccc(O)cc1)(C(F)(F)F)C(F)(F)F returned JMJD2E inh -28%, L3MBTL1 inh inconclusive, TDP1 inh 1%, BLM helicase inh -14%, RECQ1 inh-1 inconclusive, APEX1 inh inconclusive and RECQ1 inh-2 -17%.
`COc1ccc(-n2nnnc2SCC(=O)c2ccc(O)c(O)c2)cc1` gave JMJD2E inh 11µM*, L3MBTL1 inh inconclusive, TDP1 inh 2%, BLM helicase inh 1%, RECQ1 inh-1 13µM*, APEX1 inh inconclusive and RECQ1 inh-2 7.1µM*.
